According to publication PMC9574860, “Chemical Toolkit for PARK7: Potent, Selective, and High-Throughput” (Journal of Medicinal Chemistry, 2022):
Among all 7,900 compounds or so, about 400 (5.1%) showed an effect of 50% or more. The full list was thinned out, with strong results kept by preference.

Target: Parkinson's disease protein 7 (PARK7/DJ1) (human, UniProt Q99497)
Test: primary screen, percent inhibition; read as competition with a fluorescent probe by fluorescence polarization; higher = more effect of the substance
Conditions: 100 µM
Method in brief: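 Covalent fragments at 100 μM final were incubated 2 h with 0.2 μM PARK7, then 20 nM probe JYQ-107 added for a further 2 h. Fluorescence polarization read at 480/520 nm; relative FP loss versus reference controls gave remaining enzyme activity.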

Sequence of Parkinson's disease protein 7 (PARK7/DJ1) (Q99497 whole entry, looked up): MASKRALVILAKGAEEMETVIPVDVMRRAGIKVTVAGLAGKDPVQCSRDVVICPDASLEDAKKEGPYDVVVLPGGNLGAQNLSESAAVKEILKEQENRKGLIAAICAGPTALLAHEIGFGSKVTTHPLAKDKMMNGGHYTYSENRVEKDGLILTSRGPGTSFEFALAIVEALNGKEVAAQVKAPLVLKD

In order of rising Inhibition %:
1. O=S(=O)(F)c1ccc(Cl)c(S(=O)(=O)F)c1  -3.28%
2. N#Cc1nc(-c2ccc(Cl)cc2Cl)oc1N  -2.51%
3. C=CC(=O)N1CCC(c2nc(C(F)(F)F)c[nH]2)CC1  0.0839%
4. CCn1c(C)cc(C(=O)Cn2cnc(C#N)n2)c1C  0.239%
5. Cc1ccoc1C=C(C#N)C(=O)NCCc1ccccc1  0.974%
6. CC1(C)OB(c2cccc(OCCCN3CCCC3)c2)OC1(C)C  1.19%
7. O=c1onc(-c2ccccc2)n1Cc1ccncc1  1.3%
8. Cc1cc(C(=O)CCl)c(C)n1CC(F)(F)F  1.46%
9. Cl.O=C(CCl)Nc1ncc[nH]1  1.78%
10. C=CC(=O)N1CCOC(c2ccc(C(F)(F)F)cc2)C1 (centres unmarked)  1.86%
11. CC1CC(Sc2nnc(-c3ccco3)o2)C(=O)O1 (centres unmarked)  1.96%
12. Cc1cc(C=C(C#N)C(N)=O)c(C)n1C1CC1  2.13%
13. Cc1ccc(Oc2ccc(Cl)cc2NC(=O)CCl)cc1  2.17%
14. COCc1cccnc1C#N  2.34%
15. CN(Cc1ncnn1C)S(=O)(=O)C=Cc1ccccc1  3.12%
16. N#CC1(CCCl)CCCCC1  3.15%
17. Cc1cc(C(=O)CCl)c(C)n1CC1CCCO1 (centres unmarked)  3.43%
18. Sc1nnnc2ccccc12  3.52%
19. CC(C)c1nc(C(C)Nc2ccc(C#N)nc2)cs1 (centres unmarked)  3.63%
20. Cl.NCC1OB(O)c2ccccc21 (centres unmarked)  3.67%
21. C=CC(=O)N1CCCCC1c1noc(C)n1 (centres unmarked)  3.88%
22. C=CC(=O)N1CCC(C(=O)NCC(F)(F)F)C1 (centres unmarked)  4.08%
23. Cc1cc(C(=O)CCl)c(C)n1CC(N)=O  4.29%
24. CCc1ccc(C=CS(=O)(=O)Nc2onc(C)c2C)cc1  4.3%
25. COc1cc(CO)ccc1B1OC(C)(C)C(C)(C)O1  4.39%
26. Fc1ccc(C2CO2)nc1 (centres unmarked)  4.53%
27. O=S1(=O)C=CC(O)C1 (centres unmarked)  4.75%
28. CN1CCN(c2cccc(C#N)n2)CC1  5.08%
29. CCC(NC(=O)CCl)c1ccc(Br)cc1 (centres unmarked)  5.16%
30. COc1cc(OC)c(C(=O)CCl)c(OC)c1  5.2%
31. C=CC(=O)N1CCN(c2ccc(C)o2)C(=O)C1  5.39%
32. O=C(NCCC(=O)N1CCCCC1)c1cc(S(=O)(=O)F)c[nH]1  5.43%
33. Cc1cc(F)c(C(=O)CCl)cc1F  5.49%
34. C=CC(=O)N1CCN(c2ccc(OC)cn2)CC1  5.59%
35. C=CC(=O)N1CCCCC1CS(C)(=O)=O (centres unmarked)  5.69%
36. O=C(CN1CCSC1=O)N1CCN(c2ccccc2)CC1  5.93%
37. Cc1cc(C(=O)CCl)c(F)cc1F  5.96%
38. CC1CCN(C(=O)CCl)c2ccccc2S1 (centres unmarked)  6.09%
39. COC(F)(F)C(F)(F)c1ccc(B2OC(C)(C)C(C)(C)O2)cc1  6.09%
40. O=c1ccc2cc(S(=O)(=O)OCC(F)(F)F)ccc2o1  6.17%
41. O=C1OC[C@@H]2CN(Cc3ccccc3)C[C@H]12 (racemic)  6.21%
42. C=CC(=O)N1CCC2COCC2C1 (centres unmarked)  6.41%
43. CCCn1c(C)cc(C(=O)Cn2cnc(C#N)n2)c1C  6.57%
44. NC(=O)C1CCCN(S(=O)(=O)C=Cc2ccccc2)C1 (centres unmarked)  6.58%
45. CC1(CO)CCCC1Nc1ccc(C#N)nc1 (centres unmarked)  6.61%
46. C=CC(=O)N1CCC(S(=O)(=O)NC(C)C)C1 (centres unmarked)  7.14%
47. CCN(CC)S(=O)(=O)c1cc(NC(=O)CCl)ccc1C  7.16%
48. CC(c1ccsc1)N1CCN(c2ccc(C#N)nc2)CC1 (centres unmarked)  7.22%
49. Cc1cc(C=C(C#N)C(N)=O)c(C)n1Cc1ccco1  7.44%
50. C=CC(=O)N[C@H]1C[C@H](C)S(=O)(=O)c2sccc21  7.51%
51. CN(C)S(=O)(=O)c1ccc(NC(=O)CCCl)cc1  7.94%
52. COc1ccc(NC(=O)CCl)cc1S(=O)(=O)N(C)C  9.41%
53. O=C(CCl)Nc1ccccc1SC(F)F  9.47%
54. O=C(C=Cc1cnc2ccccc2n1)N1CCCCC1  9.55%
55. C=CC(=O)N1c2cc(OC)ccc2NC(=O)C1C (centres unmarked)  9.84%
56. Cc1nc(S)c(C#N)cc1C(=O)Nc1ccccc1  10.1%
57. C=CC(=O)NCCc1cncnc1  10.1%
58. CC1(C)[C@@H](Nc2cnc(C#N)cn2)[C@@H]1c1ccccc1 (racemic)  10.2%
59. CS(=O)(=O)C(C#N)=Cc1cnn(-c2ccccc2)c1  10.2%
60. Cc1ccc(NC(=O)CCl)cc1S(=O)(=O)N(C)C  10.4%
61. C=CC(=O)N1C[C@H](F)C[C@H]1C(=O)N1CCOCC1  10.5%
62. CN1CCC2(CCCN2C(=O)c2cccc(S(=O)(=O)F)c2)CC1  10.6%
63. C=CC(=O)N1CCSC2(CCC2)CC1  10.9%
64. O=C(CCl)Nc1cc(Cl)ccc1-n1cncn1  11%
65. Cc1cc(C(=O)Cn2cnc(C#N)n2)c(C)n1C(C)C  11.7%
66. COc1ccc(OC)c(C(=O)CCl)c1  11.8%
67. O=S(=O)(F)c1nc2ccccc2s1  12.9%
68. C=C(Cl)CSc1nc2ccsc2c(=O)n1C  13.1%
69. O=S(=O)(F)c1ccc(Br)cc1  13.2%
70. O=C(C1CCOCC1)N1CCOC(CS(=O)(=O)F)C1 (centres unmarked)  13.3%
71. COC(=O)C1CC(S(=O)(=O)F)CN1C(=O)C1CC1C (centres unmarked)  13.7%
72. C=CC(=O)NC1CC(C(C)(C)C)C1 (centres unmarked)  14%
73. CC(=O)Nc1c(C)cc(C)c(C(=O)CCl)c1C  14%
74. Cc1noc(C)c1Cn1c(-c2ccccc2)noc1=O  14.3%
75. COc1cc(NC(=O)OC(C)(C)C)ccc1B1OC(C)(C)C(C)(C)O1  14.5%
76. COc1ccc(Cl)cc1NC(=O)CCl  14.9%
77. COc1ccccc1CCNC(=O)CCl  15.8%
78. N#Cc1cc(C(=O)NCC2CCc3nccn3C2)c[nH]1 (centres unmarked)  16.5%
79. Cc1cc(C(=O)Cn2cnc(C#N)n2)c(C)n1C1CC1  17.1%
80. Cc1cc(C(=O)Cn2cnc(C#N)n2)c(C)n1C  18.2%
81. CCN(CC)S(=O)(=O)c1cccc(NC(=O)CCl)c1  22.5%
82. CC(OS(C)(=O)=O)C(C)c1ccc2ccccc2n1.Cl (centres unmarked)  24.3%
83. Cc1ccc(Sc2ccc(NC(=O)CCl)cc2)c(C)c1  25.5%
84. CC1(C)OB(c2ccc3c(c2)NC(=O)C3)OC1(C)C  27.3%
85. O=C(CCl)Nc1ccc(NC(=O)c2cccs2)cc1  28%
86. COc1ccccc1CNC(=O)CCl  28%
87. COc1ccc(NC(=O)CCl)cc1Cl  28.1%
88. N#Cc1ncn(CC(=O)N(C2=CCCCC2)C2CC2)n1  29.4%
89. COc1ccc(Cl)cc1C(=O)NNC(=O)CCl  29.8%
90. O=C(C1CCOCC1)N1CCC(S(=O)(=O)F)CC1  30.7%
91. COc1ccccc1C(C)N(C)C(=O)CCl (centres unmarked)  31.5%
92. CCC1CN(C(=O)CCl)CCO1 (centres unmarked)  33.6%
93. C=CC(=O)N1CCOCC2(CC2)C1  33.9%
94. Cc1ccc(Sc2ccc(NC(=O)CCl)cc2)cc1C  34.5%
95. Cc1cc(C(=O)CCl)c(C)n1C1CCS(=O)(=O)C1 (centres unmarked)  35.7%
96. Cc1ccc(C)c(Sc2ccc(NC(=O)CCl)cc2)c1  37%
97. COc1ccc(C(=O)CCl)c(OC)c1  41.1%
98. COCCn1c(C)cc(C(=O)CCl)c1C  49.1%
99. Cc1cc(C(=O)CCl)c(C)n1Cc1ccco1  54.9%
100. CCn1c(C)cc(C(=O)CCl)c1C  56%
101. CCCn1c(C)cc(C(=O)CCl)c1C  56%
102. CC1CC1C(=O)N1CCCCC1CCS(=O)(=O)F (centres unmarked)  57.7%
103. C=CCn1c(C)cc(C(=O)CCl)c1C  58.7%
104. Cc1oncc1Cn1c(-c2ccncc2)noc1=O  59.3%
105. O=C(O)c1ccoc1CS  64.1%
106. COc1ccc(C(=O)CCl)c2c1C(=O)CO2  64.2%
107. Cc1cc(C(=O)CCl)c(C)n1C1CC1  65%
108. O=S(=O)(F)c1ccc2ccccc2n1  69.3%
109. Cc1cc(C(=O)CCl)c(C)n1C  72.1%
110. COc1cccc(CN(C)C(=O)CCl)c1OC  74.5%
111. O=C(C1CCOCC1)N1CCCCC1CCS(=O)(=O)F (centres unmarked)  82.4%
112. CC(C)N(C)S(=O)(=O)c1ccc(NC(=O)CCl)cc1  83.8%
113. CN(C)S(=O)(=O)c1ccc(NC(=O)CCl)cc1  84.2%
114. CSc1ccc(NC(=O)CCl)cc1  86%
115. O=C(NCC12CCCN1CCC2)c1cccc(S(=O)(=O)F)c1  86.4%
116. O=S(=O)(F)c1cc(Br)ccc1Cl  88.4%
117. CCN(CC)S(=O)(=O)c1ccc(NC(=O)CCl)cc1  90.5%
118. COc1ccc(C(=O)CCl)cc1F  91.7%
119. O=C(CCl)N1CCOC(c2ccc(F)cc2)C1 (centres unmarked)  95.3%
120. COc1ccc(C(=O)CCl)cc1Cl  95.9%
121. Cc1cc(C(=O)CCl)c(C)n1C(C)C  96.9%
122. CS(=O)C1(CNC(=O)c2cccc(S(=O)(=O)F)c2)CCC1 (centres unmarked)  97.3%
123. Cc1cc(C(=O)CCl)c(C)[nH]1  98.2%
124. COc1ccccc1CN(C)C(=O)CCl  98.6%
125. O=C(CCl)Nc1ccc(SC(F)F)cc1  100%
